The nature of experiment [1]: Nuclear factor erythroid 2-related factor 2/antioxidant responsive element (Nrf2/ARE) small molecule agonists: qHTS cell viability counter screen in human keratinocytes (AID 1919968; active means well fitted curve in the direction sought with a large enough effect in the repeat runs; an effect the other way counts as inactive or inconclusive; further: nearly all actives have a fitted effect of over 55% in size). An outline of the steps: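 KeratinoSens cells (HaCaT keratinocytes stably carrying an ARE-luciferase reporter) were seeded at 1,500 cells/well and rested 5 h at 37 C/5% CO2. They were then exposed to compounds in DMSO for 23 h. Viability was read by CellTiter-Fluor fluorescence after 1 h.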

Experiment [2] in a line: Nuclear factor erythroid 2-related factor 2/antioxidant responsive element (Nrf2/ARE) small molecule agonists: luciferase reporter gene qHTS assay in human keratinocytes (AID 1919969). Further: nearly all actives have a fitted effect of over 35% in size. Further: potency means the concentration at half of the fitted maximal effect. On the technique in general: In a reporter assay the amount or activity of a reporter protein is the signal.
Experiment [3] has as its target Gonadotropin-releasing hormone receptor (Homo sapiens) (UniProt P30968). Put plainly: Human gonadotropin-releasing hormone receptor (GnRHR) small molecule agonists, calcium flux assay in GnRHR-HEK293 cells (AID 1920063). Further: nearly all actives have a fitted effect of over 35% in size. The method in brief:
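HEK293 cells stably expressing human GnRHR were plated 18 h at 37 °C, loaded with calcium dye 1 h at 37 °C, then given compound in agonist mode; fluorescence (Ex/Em 480/540) read kinetically for 3 min at 1 s intervals.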
For orientation: Calcium assays in cells follow changes in intracellular calcium, usually with a dye or a luminescent sensor.

Experiment [4] concerns the target KiSS-1 receptor (Homo sapiens) (UniProt Q969F8). Put plainly: Human kisspeptin (KISS1R) small molecule agonists, calcium flux assay in KISS1R-HEK293 cells (AID 1920064; active means well fitted curve in the direction sought with a large enough effect in the repeat runs; an effect the other way counts as inactive or inconclusive). The method in brief: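 HEK293 cells stably expressing human KISS1R were plated 18 h at 37 °C, loaded with calcium dye for 1 h at 37 °C, then given compound by pin tool. Fluorescence (Ex/Em 480/540) was read kinetically for 3 min.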

Experiment [5] in a line: G protein-coupled receptor (GPCR) small molecule agonists, calcium flux assay: HEK293 wild type cell line counter screen (AID 1920065). An outline of the steps: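 Cells were plated and cultured 18 h at 37 C/5% CO2, then loaded with calcium dye for 1 h at 37 C. Compounds in DMSO were pin-transferred in agonist mode, and fluorescence (Ex/Em 480/540) was read kinetically for 3 min at 1 s intervals.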

Experiment [6] is described as follows: p53 small molecule agonists, cell-based qHTS assay with human liver microsomes: qHTS cell viability counter screen (AID 1963579). Further: nearly all actives have a fitted effect of over 45% in size. Further: potency means the concentration at half of the fitted maximal effect. The method in brief: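 Metabolic activation used human liver microsomes and NADPH, both 0.5 mg/mL final, over 16 hours at 37 C on p53RE-bla cells (4,000/well). Cytotoxicity measured by CellTiter-Glo luminescence, 30 min at room temperature.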
(In general: qHTS replaces the single test concentration by a dilution series.)

Experiment [7] is described as follows: p53 small molecule agonists, cell-based qHTS assay with rat liver microsomes: qHTS cell viability counter screen (AID 1963580). Further: nearly all actives have a fitted effect of over 45% in size. The method in brief: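 In HCT-116 cells carrying a p53 response element-bla reporter, compounds were metabolically activated in situ by rat liver microsomes with NADPH over 16 h. Cell ATP content then served as the cytotoxicity measure.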

Experiment [8] in a line: p53 small molecule agonists, cell-based qHTS assay: qHTS cell viability counter screen (AID 1963581). Further: nearly all actives have a fitted effect of over 45% in size. The method in brief: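 p53RE-bla HCT-116 cells were exposed to compounds for 16 h at 37 C; after the beta-lactamase FRET read in the same wells, CellTiter-Glo was added and luminescence (intracellular ATP) read after 30 min at room temperature.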
The target of experiment [9] is 5-hydroxytryptamine receptor 2A (Homo sapiens) (UniProt P28223). Put plainly: 5-hydroxytryptamine receptor 2A (HTR2A) small molecule antagonists, cell-based qHTS assay (AID 1963586). Further: nearly all actives have a fitted effect of over 45% in size. Further: potency means the concentration at half of the fitted maximal effect. An outline of the steps: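 Antagonist-mode intracellular calcium assay: DOI (4 nM) added after 5 min compound pre-incubation at room temperature to dye-loaded HTR2A-CHO cells. Fluorescence followed for 3 min, sampled every second.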

For experiment [10] the target is unchanged. The experiment is described as follows: 5-hydroxytryptamine receptor 2A (HTR2A) small molecule agonists, cell-based qHTS assay (AID 1963587). Further: nearly all actives have a fitted effect of over 30% in size. The method in brief:
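HTR2A-CHO cells, plated 18 h at 37 C/5% CO2, dye-loaded 1 h at 37 C; compounds in DMSO added by pin tool (agonist mode). Intracellular calcium flux read as kinetic fluorescence on FDSS over 2 min at 1 s intervals.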

The target in experiment [11] is Muscarinic acetylcholine receptor M1 (Homo sapiens) (UniProt P11229). Put plainly: Cholinergic receptor muscarinic 1 (CHRM1) small molecule antagonists, cell-based qHTS assay (AID 1963588). Further: nearly all actives have a fitted effect of over 40% in size. Further: potency means the concentration at half of the fitted maximal effect. An outline of the steps:
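CHRM1-CHO calcium-flux assay, antagonist mode. Cells were seeded 18 h, dye-loaded 1 h at 37 C and given compound for 5 min at RT, then acetylcholine was added at 50nM. FDSS fluorescence was read 3 min; 15 concentrations, three runs.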

Experiment [12] shares this target. Put plainly: Cholinergic receptor muscarinic 1 (CHRM1) small molecule agonists, cell-based qHTS assay (AID 1963589). Further: nearly all actives have a fitted effect of over 35% in size. The method in brief:
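CHO cells stably expressing human CHRM1, seeded 18 h at 37 C/5% CO2, dye-loaded 1 h at 37 C, then given compound in agonist mode; intracellular calcium fluorescence read kinetically at 1 s intervals. Fifteen concentrations, three independent runs.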

For experiment [13], the target named is Beta-2 adrenergic receptor (Homo sapiens) (UniProt P07550). The experiment is described as follows: Adrenergic beta2 receptor (ADRB2) small molecule antagonists, cell-based qHTS assay (AID 1963592). Further: nearly all actives have a fitted effect of over 50% in size. Further: potency means the concentration at half of the fitted maximal effect. An outline of the steps:
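Cells (CHO, stable ADRB2 overexpression) incubated 18-20hr at 37C; compounds added from DMSO; agonist mix (1nM isoproterenol, 100uM IBMX, 25uM Ro-20-1724) added; 0.5hr RT; d2-cAMP and anti-cAMP-cryptate added; 1hr RT; 665/615 nm read.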

The target in experiment [14] is D(2) dopamine receptor (Homo sapiens) (UniProt P14416). Put plainly: Dopamine D2 receptor (DRD2) small molecule agonists, cell-based qHTS assay (AID 1963594). Further: nearly all actives have a fitted effect of over 35% in size. The method in brief:
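HEK293 cells stably expressing DRD2 were cultured 24 h at 37 C, then given Ro20-1724 (0.1 mM final) and compounds for 10 min at room temperature. NKH477 (200nM) was then added for 30 min. cAMP was read by HTRF.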

Experiment [15] has the same target. Put plainly: Dopamine D2 receptor (DRD2) small molecule antagonists, cell-based qHTS assay (AID 1963595; active means well fitted inhibition curve with a large enough effect in the signal ratio in the repeat runs, with a control signal flat; the % refers to the signal ratio). An outline of the steps:
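In this cell-based antagonist screen, compounds act for 10 min at room temperature before a 30 min challenge with 12 nM quinpirole and 200 nM NKH477. cAMP is quantified by HTRF competition in DRD2-HEK293 cells containing 0.1 mM Ro20-1724.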

Experiment [16] can be described thus: cAMP Responsive Elements (CRE) small molecule antagonists, cell-based qHTS assay (AID 1963591; active means well fitted inhibition curve with a large enough effect in the signal ratio in the repeat runs, not every such curve was filed as active; the % refers to the signal ratio). The method in brief:
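CRE-bla HEK293T cells were plated 18 h at 37 °C/5% CO2, pinned with compound in DMSO, then stimulated with NKH477 at 0.25 uM final for 3 h. LiveBLAzer B/G FRET substrate was added and plates incubated 2 h at room temperature.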

Experiment [17] is described as follows: cAMP Responsive Elements (CRE) small molecule agonists, cell-based qHTS assay (AID 1963590). An outline of the steps:
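CRE-bla HEK 293T cells in DMEM with 10% dialyzed FBS, NEAA, pyruvate and 25 mM HEPES were plated 18 h at 37 C/5% CO2, then exposed to compounds in DMSO for 3 h before LiveBLAzer B/G FRET substrate addition.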

Experiment [18] addresses Beta-2 adrenergic receptor (Homo sapiens) (UniProt P07550). Put plainly: Adrenergic beta2 receptor (ADRB2) small molecule agonists, cell-based qHTS assay (AID 1963593).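 Further: CHO cells stably overexpressing human ADRB2.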 The method in brief:
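CHO cells stably over-expressing ADRB2 were plated overnight at 37C, then dosed with compounds plus a stimulation mix containing 100uM IBMX and 25uM Ro-20-1724 for 0.5hr at room temperature. cAMP was measured by HTRF competition, 1hr.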

A number with no mark means an inactive call. Inconclusive results are not listed. Calls of active or inactive are those of the source. Unless noted, the call rests on the fitted dose curve.

D(2) dopamine receptor (Homo sapiens), sequence (P14416 whole entry, looked up): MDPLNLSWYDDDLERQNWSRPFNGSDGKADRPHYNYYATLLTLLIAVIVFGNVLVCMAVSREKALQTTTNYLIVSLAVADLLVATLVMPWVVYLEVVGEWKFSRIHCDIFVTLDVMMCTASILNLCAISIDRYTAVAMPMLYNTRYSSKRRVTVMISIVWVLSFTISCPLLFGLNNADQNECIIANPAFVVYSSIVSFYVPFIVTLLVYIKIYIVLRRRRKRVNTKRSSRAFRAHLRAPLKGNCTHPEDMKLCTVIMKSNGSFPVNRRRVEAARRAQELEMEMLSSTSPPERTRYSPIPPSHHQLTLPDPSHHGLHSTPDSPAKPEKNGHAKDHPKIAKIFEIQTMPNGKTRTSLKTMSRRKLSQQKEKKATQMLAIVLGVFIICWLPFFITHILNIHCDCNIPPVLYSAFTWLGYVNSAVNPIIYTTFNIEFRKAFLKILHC
Gonadotropin-releasing hormone receptor (Homo sapiens), sequence (P30968 whole entry, looked up): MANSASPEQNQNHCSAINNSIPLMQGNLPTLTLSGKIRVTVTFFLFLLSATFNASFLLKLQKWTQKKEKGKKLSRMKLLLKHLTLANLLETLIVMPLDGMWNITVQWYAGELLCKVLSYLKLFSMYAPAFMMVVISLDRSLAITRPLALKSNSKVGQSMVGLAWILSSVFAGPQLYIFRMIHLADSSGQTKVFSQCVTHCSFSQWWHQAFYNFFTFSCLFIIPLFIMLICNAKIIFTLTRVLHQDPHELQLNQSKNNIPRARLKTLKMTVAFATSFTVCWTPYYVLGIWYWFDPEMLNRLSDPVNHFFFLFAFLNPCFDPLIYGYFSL
KiSS-1 receptor (Homo sapiens), sequence (Q969F8 whole entry, looked up): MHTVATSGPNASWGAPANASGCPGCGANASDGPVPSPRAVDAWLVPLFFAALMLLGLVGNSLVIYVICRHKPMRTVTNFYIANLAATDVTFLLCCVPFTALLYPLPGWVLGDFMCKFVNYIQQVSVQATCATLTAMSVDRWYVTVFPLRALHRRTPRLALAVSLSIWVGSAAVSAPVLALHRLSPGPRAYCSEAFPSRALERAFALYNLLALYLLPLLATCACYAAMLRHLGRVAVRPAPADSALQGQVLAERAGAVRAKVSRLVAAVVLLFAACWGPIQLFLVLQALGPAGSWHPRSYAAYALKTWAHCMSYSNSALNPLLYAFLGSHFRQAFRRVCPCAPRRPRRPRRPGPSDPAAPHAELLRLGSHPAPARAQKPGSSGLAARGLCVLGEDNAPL
Muscarinic acetylcholine receptor M1 (Homo sapiens), sequence (P11229 whole entry, looked up): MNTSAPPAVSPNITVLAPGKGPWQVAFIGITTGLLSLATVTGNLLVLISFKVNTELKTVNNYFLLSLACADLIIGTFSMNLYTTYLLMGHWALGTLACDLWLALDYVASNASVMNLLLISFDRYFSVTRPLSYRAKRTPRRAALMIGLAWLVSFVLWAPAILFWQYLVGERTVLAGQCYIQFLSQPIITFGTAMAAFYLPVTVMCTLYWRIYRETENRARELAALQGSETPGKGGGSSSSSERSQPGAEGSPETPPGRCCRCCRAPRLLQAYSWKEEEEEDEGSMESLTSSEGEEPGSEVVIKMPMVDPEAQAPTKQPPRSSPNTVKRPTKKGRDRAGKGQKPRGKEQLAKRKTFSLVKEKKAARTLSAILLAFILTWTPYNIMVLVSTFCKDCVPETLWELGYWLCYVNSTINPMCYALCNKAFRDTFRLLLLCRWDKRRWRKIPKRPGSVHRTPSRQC
Beta-2 adrenergic receptor (Homo sapiens), sequence (P07550 whole entry, looked up): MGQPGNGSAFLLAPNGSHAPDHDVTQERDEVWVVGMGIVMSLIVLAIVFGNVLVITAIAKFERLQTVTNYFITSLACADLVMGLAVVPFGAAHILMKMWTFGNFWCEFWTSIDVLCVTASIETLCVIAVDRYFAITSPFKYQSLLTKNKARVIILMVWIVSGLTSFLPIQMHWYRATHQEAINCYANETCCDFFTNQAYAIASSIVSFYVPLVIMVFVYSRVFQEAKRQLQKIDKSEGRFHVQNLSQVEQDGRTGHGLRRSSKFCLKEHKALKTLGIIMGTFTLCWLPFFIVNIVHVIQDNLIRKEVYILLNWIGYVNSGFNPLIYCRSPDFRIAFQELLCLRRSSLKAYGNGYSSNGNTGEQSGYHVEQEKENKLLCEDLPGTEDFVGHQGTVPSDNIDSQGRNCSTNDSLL
5-hydroxytryptamine receptor 2A (Homo sapiens), sequence (P28223 whole entry, looked up): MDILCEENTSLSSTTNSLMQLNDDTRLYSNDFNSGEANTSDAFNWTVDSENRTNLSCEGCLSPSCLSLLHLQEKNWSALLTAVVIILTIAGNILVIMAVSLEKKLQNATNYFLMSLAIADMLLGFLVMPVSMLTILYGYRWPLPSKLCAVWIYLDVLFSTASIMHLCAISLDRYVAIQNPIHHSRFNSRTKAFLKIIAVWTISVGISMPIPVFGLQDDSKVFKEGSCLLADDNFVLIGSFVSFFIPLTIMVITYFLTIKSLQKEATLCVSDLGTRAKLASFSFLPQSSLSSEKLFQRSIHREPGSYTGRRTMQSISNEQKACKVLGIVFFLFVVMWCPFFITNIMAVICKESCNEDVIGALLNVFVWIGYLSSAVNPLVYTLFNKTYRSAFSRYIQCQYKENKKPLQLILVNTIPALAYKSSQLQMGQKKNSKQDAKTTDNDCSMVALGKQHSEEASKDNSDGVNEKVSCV

Take `CC(C)NCC(O)c1cc(O)cc(O)c1` (stereo not drawn): the Potency entry in experiment [1], in experiment [2], in experiment [3], in experiment [4], in [5] and in experiment [6] was “inactive” each time. For the same compound, the Potency entry in experiment [7], in experiment [8], in [9], in experiment [10], in [11] and in experiment [12] was “inactive” throughout. Moreover, the Potency result in experiment [13], in [14] and in [15] was “inactive” each time.

Turning to `CC(=O)NNC(C)=O`, the Potency entry in experiment [1], in [2], in experiment [3], in experiment [4], in [5] and in experiment [6] was “inactive” in each case. The Potency entry in [7], in experiment [8], in experiment [9], in experiment [10], in experiment [11] and in experiment [12] was “inactive” throughout. Also, the Potency entry in experiment [16], in experiment [13], in [14] and in experiment [15] was “inactive” throughout.

`CC(C)CCC(=O)CCC(C)C`: the Potency entry in [1], in experiment [2], in experiment [3], in experiment [4], in experiment [5] and in [6] was “inactive” throughout. For the same compound, the Potency entry in [7], in [8], in experiment [9], in [10], in [11] and in experiment [12] was “inactive” in each case. Besides, the Potency result in [16], in experiment [13], in experiment [14] and in [15] was “inactive” in each case.

In the case of `O=C(c1ccc(O)c(O)c1)c1ccc(O)cc1O`, the Potency entry in experiment [1], in experiment [2], in [3], in experiment [4], in experiment [5] and in [6] was “inactive” throughout. Besides, the Potency result in [7], in experiment [8], in [10], in [11] and in experiment [13] was “inactive” throughout. Also, the Potency in experiment [9] was 47.1 µM (active).

Regarding `COc1cc(S(=O)(=O)Nc2ccccc2)c(OC)cc1N`, the Potency entry in experiment [1], in experiment [2], in experiment [3], in [4], in experiment [5] and in experiment [6] was “inactive” throughout. The Potency result in experiment [7], in experiment [8], in experiment [9], in experiment [10], in [11] and in experiment [17] was “inactive” throughout. Besides, the Potency result in experiment [16], in experiment [14] and in experiment [15] was “inactive” throughout.

Turning to `CCSCC`, the Potency entry in experiment [1], in experiment [3], in [4], in [5], in experiment [7] and in experiment [8] was “inactive” throughout. Moreover, the Potency entry in experiment [9], in experiment [10], in experiment [11], in experiment [12], in experiment [16] and in experiment [14] was “inactive” each time. Moreover, in experiment [15], the Potency result is “inactive”. Also, the Potency in experiment [2] was 72.5 µM (active); in experiment [6], 19.3 µM (active).

On to `C=C(C)C(=O)OCCOP(=O)(O)OCCOC(=O)C(=C)C`, for which the Potency entry in [1], in [2], in experiment [3], in experiment [4], in experiment [5] and in experiment [6] was “inactive” each time. In addition, the Potency entry in [7], in experiment [8], in experiment [9], in [10], in [12] and in experiment [17] was “inactive” throughout. The Potency entry in [16], in experiment [13], in experiment [18], in experiment [14] and in experiment [15] was “inactive” each time.

In the case of `CN(C)CCOc1ccccc1Cc1ccccc1`, the Potency entry in experiment [1], in experiment [2], in experiment [3], in experiment [4], in [5] and in [6] was “inactive” throughout. In addition, the Potency result in experiment [7], in [8], in experiment [10], in experiment [12], in experiment [16] and in [14] was “inactive” throughout. Besides, in experiment [15], the Potency result was “inactive”. Moreover, the Potency is 0.326 µM (active) in [9], 1.45 µM (active) in experiment [11] and 33.5 µM (active) in experiment [13].

Regarding `CC(=O)c1ccc(C)cc1`, the Potency entry in experiment [1], in [2], in [3], in [4], in experiment [5] and in experiment [6] was “inactive” throughout. Also, the Potency result in [7], in [8], in experiment [9], in [10], in [11] and in experiment [12] was “inactive” each time. Further, the Potency result in [16], in experiment [13], in [14] and in [15] was “inactive” in each case.

The record behind these values is PubChem BioAssay (Tox21).
